In PubChem BioAssay (NCATS):
Where “and” joins values, the source holds several entries; their conditions need not be identical. Equal entries are not always repeated. Inconclusive results are not listed. Calls of active or inactive are those of the source. Unless noted, the call rests on the fitted dose curve; in most records, active means well fitted curve in the direction sought with a large enough effect; inconclusive means small, poorly fitted or top-dose-only effect, or another doubt; inactive means no such curve, though single readings can be large; an effect the other way counts as inactive or inconclusive.

How the values were obtained:
[1] = qHTS Assay for Identifying Gametocytocidal Compounds (AID 743244);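 further: on the % scale 0 is the no-effect control and ±100 the full control effect; actives lower the fluorescent signal which means gametocytes are killed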; settings: P. falciparum 3D7 stage III-V gametocytes, alamarBlue, 72 h; max response: stronger effect = lower value
Procedure, shortened: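 In this qHTS viability screen, late-stage 3D7 gametocytes are incubated with compound for 72 h, then with alamarBlue for 24 h; reduced resorufin fluorescence marks killing.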

[2] = qHTS assay for cell viability of HEK293 cells (AID 743288); settings: ATP luminescence (CellTiter-Glo), 18 h; max response: stronger effect = lower value; further: nearly all actives have a fitted effect of over 50% in size; further: potency means the concentration at half of the fitted maximal effect; on max response: on the % scale 0 is the no-effect control and ±100 the full control effect
Procedure, shortened: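 Total intracellular ATP, measured with a luciferase-coupled reagent, indicates the number of viable HEK293 cells. Exposure to test chemicals lasts 18 h at 37 C in 1,536-well format at 2,000 cells/well.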

[3] = qHTS assay for cell viability of the p53RE-bla HCT-116 cell line (AID 743292); further: nearly all actives have a fitted effect of over 55% in size; further: potency means the concentration at half of the fitted maximal effect
Procedure, shortened: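 Compound-exposed HCT-116 (p53RE-bla) cells, 4,000 per well, were kept 16 h at 37 C following a 5 h preincubation. Cell number was estimated from total ATP by CellTiter-Glo luminescence read after 30 min at room temperature.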

[4] = qHTS profiling of the MIPE4 collection as inhibitors of Plasmodium falciparum (3D7) proliferation (AID 743344; call rule not given here;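 further: scaled between DMSO vehicle wells and 0.29 µM artemisinin as full inhibition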); settings: P. falciparum 3D7 in erythrocytes, SYBR Green DNA fluorescence, 72 h; at 28.5 µM (top of the series) unless noted
Procedure, shortened: (§1)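 Erythrocytes infected with P. falciparum (0.3% parasitemia, 2.5% hematocrit) incubated with compounds 72 h at 37 C, 5% CO2. Lysis with saponin/Triton buffer containing SYBR Green I, overnight at room temperature in the dark; DNA fluorescence (485/535 nm) normalised to 0.29 uM artemisinin and DMSO.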

[5] = qHTS profiling of the MIPE4 collection as inhibitors of Plasmodium falciparum (DD2) proliferation (AID 743345; call rule not given here); settings: P. falciparum Dd2 in erythrocytes, SYBR Green DNA, 72 h; at 28.5 µM (top of the series) unless noted
Procedure, shortened: as §1

[6] = qHTS profiling of the MIPE4 collection as inhibitors of Plasmodium falciparum (DD2) proliferation (Rep 2) (AID 743346; call rule not given here); settings: P. falciparum Dd2 in erythrocytes, SYBR Green DNA, 72 h; at 28.5 µM (top of the series) unless noted
Procedure, shortened: as §1

[7] = qHTS profiling of the MIPE4 collection as inhibitors of Plasmodium falciparum (HB3) proliferation (AID 743347; call rule not given here;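 further: plate controls were DMSO vehicle wells for no effect and artemisinin wells for full effect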); settings: P. falciparum HB3 in erythrocytes, SYBR Green DNA, 72 h; at 28.5 µM (top of the series) unless noted
Procedure, shortened: as §1

[8] = High-throughput drug toxicity screening in the BPDCN cell line Gen2.2 (AID 1224824; call rule not given here;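 further: cells exposed to compounds for 48 h before reading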); settings: Gen2.2 BPDCN cells; at 45.8 µM (top of the series) unless noted
Procedure, shortened: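 CellTiter-Glo luminescence read after 48 h compound exposure at 37 C defines viability; percent activity set with DMSO as 100% and bortezomib (9.2 uM final) as 0%. 500 exponentially growing cells per well, RPMI plus 10% FBS.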

[9] = High-throughput drug toxicity screening in the BPDCN cell line Cal-1 (AID 1224825; call rule not given here); settings: Cal-1 BPDCN cell viability, qHTS; at 45.8 µM (top of the series) unless noted
Procedure, shortened: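 Cal-1 cells, 500 per well in phenol-red-free RPMI with 10% FBS, exposed to compounds for 48 hours at 37C, 5% CO2. Viability read by CellTiter-Glo luminescence; percent activity normalized to DMSO (100%) and 9.2 uM bortezomib final (0%).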

[10] = qHTS assay for measurement of the activity of small molecule inhibitors on Zika virus induced Caspase-3 activity in human iPSC derived neural progenitor cells (hNPCs) (AID 1224857); further: % of control where 0% means no effect; nearly all actives have a fitted effect of over 65% in size
Procedure, shortened: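 In medium with heparin 2 ug/ml and cyclopamine 2 uM, hNPCs (350 cells/well) received compound for one hour and then Zika virus at 2 FFU/cell; caspase activity was measured by Caspase-Glo 3/7 luminescence 6 h post-infection.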

[11] = qHTS assay for measurement of the activity of small molecule inhibitors on Zika virus induced Caspase-3 activity in human astrocytoma cells (AID 1224859);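 further: plate controls were ZIKV-infected untreated cells for no effect and uninfected cells for full effect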
Procedure, shortened: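 A cell-based luminescent caspase-3/7 assay used SNB-19 cells infected with ZIKV (2 FFU/cell) for 6 h following 1 h compound pretreatment.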

[12] = qHTS Screen of the MIPE 4.0 Collection Against Ewings Sarcoma (RDES) (AID 1259252); further: nearly all actives have a fitted effect of over 35% in size; further: potency means the concentration at half of the fitted maximal effect
Procedure, shortened: (§2)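 Log-phase cells in RPMI with 5% FBS attached for 4 h, then received compounds as a titration for 48 h at 37C, 5% CO2. Viability was read by CellTiter-Glo luminescence and normalized to DMSO and no-cell wells.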

[13] = qHTS Screen of the MIPE 4.0 Collection Against Ewings Sarcoma (TC71) (AID 1259253); further: nearly all actives have a fitted effect of over 40% in size; further: potency means the concentration at half of the fitted maximal effect
Procedure, shortened: as §2

[14] = qHTS Screen of the MIPE 4.0 Collection Against Ewings Sarcoma (EW8) (AID 1259255); further: nearly all actives have a fitted effect of over 35% in size; further: potency means the concentration at half of the fitted maximal effect;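 on viability: 100% = DMSO-treated cells and 0% = medium-only wells without cells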
Procedure, shortened: as §2

[15] = qHTS Screen of the MIPE 4.0 Collection Against Ewings Sarcoma (TC32) (AID 1259256); further: nearly all actives have a fitted effect of over 45% in size; further: potency means the concentration at half of the fitted maximal effect
Procedure, shortened: as §2

[16] = qHTS assay to identify small molecule inhibitors of chordoma cells - UCH-1 (AID 1259355); further: nearly all actives have a fitted effect of over 55% in size; further: potency means the concentration at half of the fitted maximal effect
Procedure, shortened: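 Cells (800/well) were seeded and left overnight at 37 C, 5% CO2, then treated with drugs at 15 concentrations plus a combination mix of auranofin, camptothecin, doxorubicin, rubitecan and topotecan. Viability after 48hr was read by CellTiter-Glo luminescence.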

[17] = biological target: Hexokinase-4 (Homo sapiens) + Glucokinase regulatory protein (Homo sapiens) (UniProt P35557+Q14397); assay: qHTS assay for inhibitors of recombinant human GCK-GKRP interaction: HTRF assay (AID 743207);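 further: 0% = DMSO with GCK present and -100% = DMSO wells lacking GCK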
Procedure, shortened: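 After 60 min equilibration at room temperature with anti-FLAG XL665 and anti-GST antibodies, FRET ratio (665/615 nm, excitation 320 nm) was read. Proteins: GST-GCK and FLAG-GKRP, each 5 nM, plus 2 uM S6P, pH 7.1 buffer; GCK-free wells define minimum signal.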

Hexokinase-4 (Homo sapiens) + Glucokinase regulatory protein (Homo sapiens), sequence (P35557 whole entry, looked up): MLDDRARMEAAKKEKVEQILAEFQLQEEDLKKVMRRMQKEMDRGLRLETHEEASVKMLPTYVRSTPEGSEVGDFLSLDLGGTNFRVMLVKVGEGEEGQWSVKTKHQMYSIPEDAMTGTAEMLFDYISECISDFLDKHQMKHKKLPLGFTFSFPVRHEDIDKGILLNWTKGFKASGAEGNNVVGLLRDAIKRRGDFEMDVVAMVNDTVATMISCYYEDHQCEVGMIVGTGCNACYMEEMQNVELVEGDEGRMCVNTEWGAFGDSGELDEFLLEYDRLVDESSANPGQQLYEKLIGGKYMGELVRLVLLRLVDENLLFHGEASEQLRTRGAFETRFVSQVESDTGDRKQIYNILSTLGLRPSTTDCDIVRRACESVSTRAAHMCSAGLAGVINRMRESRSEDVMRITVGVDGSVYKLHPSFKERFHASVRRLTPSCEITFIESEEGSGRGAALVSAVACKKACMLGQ
Hexokinase-4 (Homo sapiens) + Glucokinase regulatory protein (Homo sapiens), sequence (Q14397 whole entry, looked up): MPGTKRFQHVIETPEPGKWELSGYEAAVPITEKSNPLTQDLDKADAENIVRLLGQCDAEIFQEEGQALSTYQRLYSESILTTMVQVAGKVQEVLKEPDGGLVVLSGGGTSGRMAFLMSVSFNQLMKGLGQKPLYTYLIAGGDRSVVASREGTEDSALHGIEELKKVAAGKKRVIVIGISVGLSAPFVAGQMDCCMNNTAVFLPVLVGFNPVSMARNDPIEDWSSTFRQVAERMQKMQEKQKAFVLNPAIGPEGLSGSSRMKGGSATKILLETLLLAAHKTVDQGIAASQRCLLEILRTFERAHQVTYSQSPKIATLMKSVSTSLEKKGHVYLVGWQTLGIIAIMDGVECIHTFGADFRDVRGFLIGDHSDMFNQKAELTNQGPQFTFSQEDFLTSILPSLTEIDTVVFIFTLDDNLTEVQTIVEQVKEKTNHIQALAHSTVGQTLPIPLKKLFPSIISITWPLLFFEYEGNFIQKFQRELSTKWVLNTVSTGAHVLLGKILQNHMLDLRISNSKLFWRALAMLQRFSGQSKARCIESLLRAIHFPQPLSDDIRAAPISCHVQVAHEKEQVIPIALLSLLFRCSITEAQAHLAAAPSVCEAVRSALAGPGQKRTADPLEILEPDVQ

Row | Compound | max response [1] | max response [2] | Potency [3] | parasite growth, % of DMSO control [4] | parasite growth remaining, % of DMSO control (lower = more inhibition) [5] | parasite growth, % of control (lower = inhibition) [6] | growth, % of control [7] | cell viability, % of control (lower = more cytotoxic) [8] | viability (% of control) [9] | Potency [10] | Potency [11] | Potency [12] | Potency [13] | Potency [14] | Potency [15] | Potency [16] | Potency [2] | outcome [17]
1 | S=P(N1CC1)(N1CC1)N1CC1 | 9.1% (inactive) and 8.65% (inactive) | -14.8% (inactive) | inactive | 11.7% | 24.7% | 15.4% | 3.94% | 92% | 27.1% | inactive | inactive | 16.6 µM (active) | 16.6 µM (active) | 6.62 µM (active) | 2.64 µM (active) | inactive |  | 
2 | C[C@]12C=CC(=O)C=C1CC[C@@H]1[C@@H]2C(=O)C[C@@]2(C)[C@H]1CC[C@]2(O)C(=O)CO | 18% (inactive) | 0.765% (inactive) | inactive | 93.3% [at 9.64 µM] | 95.7% [at 9.64 µM] | 82.6% [at 9.64 µM] | 104% [at 9.64 µM] | 158% [at 23.2 µM] | 86.4% [at 23.2 µM] | inactive | inactive | inactive | inactive | inactive | inactive | inactive |  | 
3 | Cc1cccc(N(C)C(=S)Oc2ccc3ccccc3c2)c1 | 6.54% (inactive) |  |  | 51.5% | 84.1% | 51.6% | 50.4% | 227% | 79.3% | inactive | inactive | inactive | inactive | inactive | inactive | inactive |  | 
4 | CCCN[C@H]1CCc2nc(N)sc2C1 |  |  |  | 5.95% | 92.8% | 8.29% | 6.99% | 133% | 78% | inactive | inactive | inactive | inactive | inactive | inactive | inactive |  | 
5 | Cc1cc(NS(=O)(=O)c2ccc(N)cc2)no1 |  | -9.46% (inactive) | inactive |  |  |  |  | 56.5% | 82.3% | inactive | inactive | inactive | inactive | inactive | inactive | inactive |  | 
6 | CN(C)c1ccc(C(=C2C=CC(=[N+](C)C)C=C2)c2ccc(N(C)C)cc2)cc1 |  |  | 25.1 µM (active) and 35.5 µM (active) | 2.71% | 5.08% | 6.31% | 2.46% | 1.19% | 1.42% | inactive | inactive | 0.372 µM (active) | 0.296 µM (active) | 0.418 µM (active) | inactive | 22.4 µM (active) | 14.1 µM (active) and 11.2 µM (active) | 
7 | CCN(CC)CC#CCOC(=O)C(O)(c1ccccc1)C1CCCCC1 (stereo not drawn) | -0.0303% (inactive) and 25.9% (inactive) |  |  | 14.3% | 58.4% | 16.6% | 11.2% | 205% | 104% | inactive | inactive | inactive | inactive | inactive | inactive | inactive |  | inactive
8 | CC(C)(C)NC(=O)[C@H]1CC[C@H]2[C@@H]3CC[C@H]4NC(=O)C=C[C@]4(C)[C@H]3CC[C@]12C |  |  |  | 60.2% | 91.7% | 53% | 72.9% | 25.5% | 4.87% | inactive | inactive | 1.05 µM (active) | 1.32 µM (active) | 5.9 µM (active) | 3.72 µM (active) | inactive |  | 
